Source: PubChem BioAssay (NCI)
Several values for one entry are separate records, joined by “and”; a condition that tells them apart may be missing. Equal entries are not always repeated. This is part of a sample that, as a whole, favours compounds with a hit. Of some 83,000 tested, about 20% had one in any assay.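 How to read the values: 0–100, growth inhibition (40 = 60% inhibited); 0, no net growth; -100 to 0, cell death (-40 = 40% of starting cells died; -100 = all dead).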 Activity calls are given as the source filed them. Rule for the calls: active = growth percent below 10; inactive = the rest.

Key:
Experiment in all cases: NCI-60 one-dose screen, 48 h (100 = growth as untreated, 0 = no growth, -100 = all killed)
Conditions in all cases: 10 µM unless noted
SR leukemia = tested on: SR leukemia
RPMI-8226 leukemia = tested on: RPMI-8226 leukemia
OVCAR-8 ovarian = tested on: OVCAR-8 ovarian
OVCAR-5 ovarian = tested on: OVCAR-5 ovarian
OVCAR-4 ovarian = tested on: OVCAR-4 ovarian
SK-OV-3 ovarian = tested on: SK-OV-3 ovarian
IGROV1 ovarian = tested on: IGROV1 ovarian
HS 578T breast = tested on: HS 578T breast
NCI/ADR-RES ovarian = tested on: NCI/ADR-RES ovarian
OVCAR-3 ovarian = tested on: OVCAR-3 ovarian

## O=C(Nc1ccccc1)Oc1c(Cl)c(Cl)c(Cl)c(Cl)c1Cl
SR leukemia
  growth: 98.2% (inactive) and 99.2% (inactive)
RPMI-8226 leukemia
  growth: 95.2% (inactive)
OVCAR-8 ovarian
  growth: 105% (inactive) and 98% (inactive)
OVCAR-5 ovarian
  growth: 95.3% (inactive) and 87.5% (inactive)
OVCAR-4 ovarian
  growth: 111% (inactive) and 91.9% (inactive)
SK-OV-3 ovarian
  growth: 102% (inactive) and 90.5% (inactive)
IGROV1 ovarian
  growth: 95.2% (inactive) and 96.3% (inactive)
HS 578T breast
  growth: 91.6% (inactive)
NCI/ADR-RES ovarian
  growth: 103% (inactive) and 96.6% (inactive)

## O=C1c2ccccc2C(=O)c2sc(Nc3ccc(Cl)cc3)nc21
SR leukemia
  growth: 4.26% (active)
RPMI-8226 leukemia
  growth: 7.64% (active)
OVCAR-8 ovarian
  growth: 10.6% (inactive)
OVCAR-5 ovarian
  growth: -62.5% (active)
OVCAR-4 ovarian
  growth: 1.65% (active)
SK-OV-3 ovarian
  growth: 100% (inactive)
IGROV1 ovarian
  growth: 34.8% (inactive)
HS 578T breast
  growth: 70.6% (inactive)
NCI/ADR-RES ovarian
  growth: 16.8% (inactive)

## C=CCOc1ccc(N=NC(C#N)C#N)cc1
SR leukemia
  growth: 8.51% (active)
RPMI-8226 leukemia
  growth: 2.95% (active)
OVCAR-8 ovarian
  growth: 86.9% (inactive)
OVCAR-5 ovarian
  growth: 93.8% (inactive)
OVCAR-4 ovarian
  growth: 31.6% (inactive)
SK-OV-3 ovarian
  growth: 52.7% (inactive)
IGROV1 ovarian
  growth: 53.3% (inactive)
HS 578T breast
  growth: 88.6% (inactive)
NCI/ADR-RES ovarian
  growth: 103% (inactive)

## Cn1c2ccccc2c2nnc(N/N=C/c3ccccn3)nc21
SR leukemia
  growth: 8.61% (active)
RPMI-8226 leukemia
  growth: -14.2% (active)
OVCAR-8 ovarian
  growth: 23.9% (inactive)
OVCAR-5 ovarian
  growth: 40.6% (inactive)
OVCAR-4 ovarian
  growth: 24.4% (inactive)
SK-OV-3 ovarian
  growth: -11.1% (active)
IGROV1 ovarian
  growth: 4.97% (active)
HS 578T breast
  growth: 53.7% (inactive)

## CC1=CC(O)C2CC1C2(C)C (stereo not drawn)
SR leukemia
  growth: 101% (inactive) and 97.3% (inactive)
RPMI-8226 leukemia
  growth: 111% (inactive) and 107% (inactive)
OVCAR-8 ovarian
  growth: 105% (inactive) and 104% (inactive)
OVCAR-5 ovarian
  growth: 104% (inactive) and 110% (inactive)
OVCAR-4 ovarian
  growth: 99.7% (inactive) and 108% (inactive)
IGROV1 ovarian
  growth: 101% (inactive) and 99.3% (inactive)
OVCAR-3 ovarian
  growth: 110% (inactive) and 113% (inactive)
HS 578T breast
  growth: 97.5% (inactive) and 106% (inactive)
NCI/ADR-RES ovarian
  growth: 108% (inactive) and 109% (inactive)

## O=[N+]([O-])c1ccc(N=Nc2ccc(O)cc2O)cc1
SR leukemia
  growth: 16.6% (inactive)
RPMI-8226 leukemia
  growth: 43% (inactive)
OVCAR-8 ovarian
  growth: 61.9% (inactive)
OVCAR-5 ovarian
  growth: 107% (inactive)
OVCAR-4 ovarian
  growth: 48.4% (inactive)
SK-OV-3 ovarian
  growth: 87% (inactive)
IGROV1 ovarian
  growth: 76.5% (inactive)
HS 578T breast
  growth: 51.8% (inactive)
NCI/ADR-RES ovarian
  growth: 52.6% (inactive)

## N#CSCc1c(Cl)cccc1Cl
SR leukemia
  growth: 59.5% (inactive)
RPMI-8226 leukemia
  growth: 47.7% (inactive)
OVCAR-8 ovarian
  growth: 100% (inactive)
OVCAR-5 ovarian
  growth: 106% (inactive)
OVCAR-4 ovarian
  growth: 35.2% (inactive)
SK-OV-3 ovarian
  growth: 96.6% (inactive)
IGROV1 ovarian
  growth: 11.5% (inactive)
HS 578T breast
  growth: 80.6% (inactive)
NCI/ADR-RES ovarian
  growth: 95.4% (inactive)

## Cc1ccc(NS(=O)(=O)c2ccc(C)cc2)cc1
SR leukemia
  growth: 91.7% (inactive) and 97.8% (inactive)
RPMI-8226 leukemia
  growth: 83.1% (inactive) and 95.2% (inactive)
OVCAR-8 ovarian
  growth: 97.5% (inactive) and 92.7% (inactive)
OVCAR-5 ovarian
  growth: 111% (inactive) and 105% (inactive)
OVCAR-4 ovarian
  growth: 93.7% (inactive) and 106% (inactive)
SK-OV-3 ovarian
  growth: 109% (inactive) and 101% (inactive)
IGROV1 ovarian
  growth: 111% (inactive) and 107% (inactive)
HS 578T breast
  growth: 98.9% (inactive) and 111% (inactive)
NCI/ADR-RES ovarian
  growth: 104% (inactive) and 99.7% (inactive)

## CN(C)c1ccc(/C=N/N=C(\C#N)[S][Sn]([Cl])([c]2ccccc2)[c]2ccccc2)cc1
SR leukemia
  growth: 5.61% (active)
RPMI-8226 leukemia
  growth: -13.8% (active)
OVCAR-8 ovarian
  growth: 60.6% (inactive)
OVCAR-5 ovarian
  growth: 13.1% (inactive)
OVCAR-4 ovarian
  growth: 28.1% (inactive)
IGROV1 ovarian
  growth: 43% (inactive)
OVCAR-3 ovarian
  growth: -80.1% (active)
HS 578T breast
  growth: 61.7% (inactive)
NCI/ADR-RES ovarian
  growth: 66.9% (inactive)

## CN=C(N)N/N=C(\C)c1ccc2c(c1)Cc1cc(/C(C)=N/NC(N)=NC)ccc1-2
SR leukemia
  growth: -23.3% (active)
RPMI-8226 leukemia
  growth: -1.58% (active)
OVCAR-8 ovarian
  growth: -53.5% (active)
OVCAR-5 ovarian
  growth: -44.4% (active)
OVCAR-4 ovarian
  growth: -69.1% (active)
SK-OV-3 ovarian
  growth: -80.8% (active)
IGROV1 ovarian
  growth: 26.5% (inactive)
OVCAR-3 ovarian
  growth: -59.6% (active)
HS 578T breast
  growth: -8.27% (active)
NCI/ADR-RES ovarian
  growth: 64.8% (inactive)

## Cc1ccc2c(ccc3c[n+]4c5ccccc5ccc4n32)c1
SR leukemia
  growth: -12.5% (active)
RPMI-8226 leukemia
  growth: 31.7% (inactive)
OVCAR-8 ovarian
  growth: 3.22% (active)
OVCAR-5 ovarian
  growth: 47.6% (inactive)
OVCAR-4 ovarian
  growth: -35.4% (active)
SK-OV-3 ovarian
  growth: 0.442% (active)
IGROV1 ovarian
  growth: 27% (inactive)
OVCAR-3 ovarian
  growth: -43.2% (active)
HS 578T breast
  growth: 14.4% (inactive)
NCI/ADR-RES ovarian
  growth: 70.3% (inactive)

## COC(=O)[C@@]12OC[C@]34[C@H]([C@@H](O)[C@@H]1O)[C@@]1(C)[C@H](O)C(=O)C=C(C)[C@@H]1C[C@H]3OC(=O)C(OC(C)=O)[C@@H]24 (stereo partly drawn)
SR leukemia
  growth: -43% (active)
RPMI-8226 leukemia
  growth: -69.8% (active)
OVCAR-8 ovarian
  growth: -18.6% (active)
OVCAR-5 ovarian
  growth: -11.5% (active)
OVCAR-4 ovarian
  growth: 3.68% (active)
IGROV1 ovarian
  growth: -58% (active)
OVCAR-3 ovarian
  growth: -48.4% (active)
HS 578T breast
  growth: -33% (active)

## COc1ccccc1/C=C\C(=O)c1ccccc1
SR leukemia
  growth: 15.3% (inactive)
RPMI-8226 leukemia
  growth: -13.3% (active)
OVCAR-8 ovarian
  growth: 75.8% (inactive)
OVCAR-5 ovarian
  growth: 84% (inactive)
OVCAR-4 ovarian
  growth: 81.2% (inactive)
SK-OV-3 ovarian
  growth: 94.5% (inactive)
IGROV1 ovarian
  growth: 64.4% (inactive)
OVCAR-3 ovarian
  growth: 110% (inactive)
HS 578T breast
  growth: 86% (inactive)
NCI/ADR-RES ovarian
  growth: 14.2% (inactive)
